From PubChem BioAssay AID488847 (NMMLSC, 2010)
In all, about 330,000 compounds went through this assay and about 1,900 (0.58%) were called active. Only a selection was taken, and actives are over-represented in it overall. A number with no mark means an inactive call.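 Rule for the calls: active = inhibition of aptamer binding above 40%, roughly 3 SD of noise, on plates passing a quality check; inactive = the rest.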

target: Beta-adrenergic receptor kinase 1 (Homo sapiens) (UniProt P25098); test: compounds blocking aptamer binding on GRK2 – biochemical, human GRK2, bead flow cytometry, HTS, primary screen (AID 488847); details: FAM-aptamer displacement from GRK2, at 10 µM, stronger effect = higher value;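 note: median bead fluorescence of bound FAM aptamer so fluorescent compounds give negative values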
Sequence (P25098 whole entry, looked up): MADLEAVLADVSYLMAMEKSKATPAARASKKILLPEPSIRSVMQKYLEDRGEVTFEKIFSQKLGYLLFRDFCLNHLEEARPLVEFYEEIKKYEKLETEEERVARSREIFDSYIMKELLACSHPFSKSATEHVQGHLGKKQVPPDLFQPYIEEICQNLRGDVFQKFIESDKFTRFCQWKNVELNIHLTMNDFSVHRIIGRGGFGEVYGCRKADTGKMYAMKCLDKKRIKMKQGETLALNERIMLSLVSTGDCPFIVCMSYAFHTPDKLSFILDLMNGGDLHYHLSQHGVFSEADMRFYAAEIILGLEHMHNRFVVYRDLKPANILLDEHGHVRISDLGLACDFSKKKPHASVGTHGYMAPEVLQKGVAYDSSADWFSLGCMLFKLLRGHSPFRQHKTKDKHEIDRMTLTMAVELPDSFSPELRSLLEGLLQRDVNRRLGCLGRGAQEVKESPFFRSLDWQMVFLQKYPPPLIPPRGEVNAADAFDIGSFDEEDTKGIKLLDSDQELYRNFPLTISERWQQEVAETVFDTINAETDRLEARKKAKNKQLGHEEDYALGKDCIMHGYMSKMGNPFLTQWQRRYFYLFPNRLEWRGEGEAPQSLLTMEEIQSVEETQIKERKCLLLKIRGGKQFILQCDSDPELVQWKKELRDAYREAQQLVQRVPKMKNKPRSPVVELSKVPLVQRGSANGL

Structure (SMILES) | inhibition of aptamer binding
Cc1cc(/C=C2/SC(=O)N(CC(=O)OC(C)C)C2=O)c(C)n1C | 2%
COc1cc(/C=N/NC(=O)c2ccc(N3CCCC3=O)cc2)ccc1O | 49% (active)
CCN1C(=O)/C(=C\N2CCN(c3cccc(Cl)c3)CC2)SC1=S | 3%
CCc1cc2c(=O)c(-c3nc4ccccc4n3C)c(CCCC(=O)O)oc2cc1OC(=O)C(C)(C)C | 1%
COc1cc(/C=N/NC(=O)c2cc(C)n(-c3ccc(F)cc3)c2C)cc(OC)c1O | 0%
COc1ccc(NC(=O)CCS(=O)(=O)c2cc3c(cc2Cl)NC(=O)CO3)cc1OC | 0%
CC(C)CN(C(=O)COC(=O)c1ccc(Cl)c(N)c1)c1c(N)n(Cc2ccccc2)c(=O)[nH]c1=O | 1%
CC(=O)Oc1ccccc1C(=O)Nc1ncc([N+](=O)[O-])s1 | 5%
Cc1ccc(-c2nc(CS(=O)CC(=O)NC3CCCC3)c(C)o2)cc1 (stereo not drawn) | 0%
COc1ccccc1N(C)S(=O)(=O)c1ccc(Cl)c(C(=O)Nc2ccncc2)c1 | 0%
C=CC[C@@H](CC(=O)N[C@H](CO)Cc1ccccc1)C(=O)N[C@H](C)COC(=O)[C@@H](CC=C)Cc1ccc(F)cc1 | 26%
COC(=O)c1c(C)[nH]c(C)c1-c1ccc([N+](=O)[O-])cc1 | 0%
Cc1ccccc1C(=O)N1CCC(C(=O)Nc2ccc(S(=O)(=O)N(C)C(C)C)cc2)CC1 | 0%
CCn1nc(C)c(NC(=O)/C=C/c2ccc(OC)c(COc3ccc(Br)cc3)c2)c1C | 1%
CC(NCc1cccs1)C(=O)Nc1cc(Cl)cc(Cl)c1 (stereo not drawn) | 0%
Cc1nc(S(=O)(=O)c2ccc(Br)cc2)nc2c1CCC2 | 5%
CC1CCN(C(=S)NC2CC3CCC2C3)CC1 (stereo not drawn) | 67% (active)
CC(=O)c1ccc(OCC(O)CN2CCN(S(=O)(=O)c3cccc(Br)c3)CC2)cc1 (stereo not drawn) | 88% (active)
COc1ccc(C(=O)NCCSc2ccccc2C)cc1 | 0%
O=C(OCc1nnc(-c2ccccc2)o1)c1cc(=O)[nH]c2ccccc12 | 3%
COc1ccc(-c2ocnc2C(=O)Nc2ccc3c(c2)CCC3)cc1 | 8%
O=C(OCC1O[C@@H](OC(=O)c2cc(O)c(O)c(O)c2)[C@@H](OC(=O)c2cc(O)c(O)c(O)c2)[C@@H](OC(=O)c2cc(O)c(O)c(O)c2)[C@@H]1OC(=O)c1cc(O)c(O)c(O)c1)c1cc(O)c(O)c(O)c1 (stereo partly drawn) | 1%
CCOc1ccc(OCC)c(NC(=O)CCS(=O)(=O)c2ccc(C)cc2)c1 | 0%
Nc1ccc2nc3c(=O)[nH]c(=S)[nH]c3nc2c1 | 70% (active)
Fc1ccccc1Cc1ccc(Cl)nn1 | 0%
O=C(CCc1n[nH]c(=O)[nH]c1=O)N/N=C/c1ccc(Br)o1 | 0%
CC(Sc1cccc[n+]1[O-])C(=O)Nc1cccc(S(=O)(=O)N2CCOCC2)c1 (stereo not drawn) | 1%
O=c1[nH]c(SCc2ccccc2)nnc1-c1ccccc1 | 80% (active)
